Laboratory results: PubChem BioAssay AID540276 (National Center for Advancing Translational Sciences (NCATS), 2011)
Hit rate of the full screen: of about 300,000 compounds, about 5,400 (1.8%) were called active. Where a call stands in place of a potency, no number is given. About 28% were inconclusive and are not listed. Calls follow the shape of the full dose curve; tested in HEK293 cells. The sample as a whole holds a higher share of actives than the screen did.

assay: qHTS for inhibitors of binding or entry into cells for Marburg Virus; conditions: Marburg virus pseudotyped entry inhibition, cell reporter; series mostly up to 37.8 µM
Potency is read from the fitted curve at half-maximal effect.

Question: For `CC(NCC(=O)Nc1ccccc1C(=O)NC1CC1)c1ccccc1Cl` (stereo not drawn), which Potency is on record?
Answer: The Potency was “inactive”.

Question: For `O=C(c1cccc(F)c1)N1CCN(c2ccc([N+](=O)[O-])c(N3CCCCC3)c2)CC1`, which Potency is on record?
Answer: Its Potency is “inactive”.

Question: For `CCS(=O)(=O)Nc1ccc(C2=NN(S(=O)(=O)c3ccc(F)cc3)C(c3ccco3)C2)cc1` (stereo not drawn), which Potency is on record?
Answer: The Potency was 18.3 µM (active).

Question: With `CC(=O)Nc1ccc(S(=O)(=O)NCC(=O)OCC(=O)c2ccc[nH]2)cc1` as the compound, how does the Potency read?
Answer: Its Potency is “inactive”.

Question: For `O=C(O)c1ccc(/C=N/Nc2nc(N3CCCCC3)nc(N3CCCCC3)n2)cc1`, which Potency is on record?
Answer: Its Potency is “inactive”.

Question: With `Cc1ccc(S(=O)(=O)Nc2ccc(F)c(S(=O)(=O)N3CCOCC3)c2)cc1` as the compound, how does the Potency read?
Answer: The Potency was “inactive”.

Question: With `CCOc1cccc(-c2nnc(SCC(=O)NC3CC3)n2C)c1` as the compound, how does the Potency read?
Answer: The Potency was “inactive”.

Question: For `NC(=O)c1ccc(N2CCCC2)nc1`, which Potency is on record?
Answer: The Potency was “inactive”.

Question: Which Potency does the source give for `COc1ccc(Cc2nnc(SCC(=O)Nc3ccc(C)c(C)c3)o2)cc1OC` here?
Answer: The Potency was “inactive”.

Question: Which Potency does the source give for `O=C(COC(=O)c1ccccc1C(=O)N1CCN(c2ccccc2)CC1)NCc1ccccc1` here?
Answer: The Potency was “inactive”.

Question: Which Potency does the source give for `COc1cccc(C(=O)NNC(=O)c2cccc(F)c2)c1` here?
Answer: Its Potency is “inactive”.

Question: With `Cc1ccc(OCC(=O)Oc2ccccc2[N+](=O)[O-])cc1` as the compound, how does the Potency read?
Answer: Its Potency is “inactive”.

Question: With `CC(=O)N1CCc2ccc(N)cc21` as the compound, how does the Potency read?
Answer: The Potency was “inactive”.

Question: With `CC(C)(c1ccccc1)c1ccc(OCCN)cc1` as the compound, how does the Potency read?
Answer: The Potency was “inactive”.

Question: Which Potency does the source give for `Cc1cc(NC(=O)CSc2ncc(C(F)(F)F)cc2Cl)no1` here?
Answer: Its Potency is “inactive”.

Question: For `O=C(c1cccnc1)N(Cc1ccccc1)C(=O)c1cccnc1`, which Potency is on record?
Answer: The Potency was “inactive”.

Question: Which Potency does the source give for `CSc1nc(-c2ccccc2)nc(C(Cl)Cl)n1` here?
Answer: The Potency was 3.55 µM (active).

Question: For `Cc1c(NC(=O)C(C)OC(=O)c2ccccc2O)c(=O)n(-c2ccccc2)n1C` (stereo not drawn), which Potency is on record?
Answer: The Potency was “inactive”.

Question: Which Potency does the source give for `CCOc1ccccc1NC(=O)CCc1ccc(C)o1` here?
Answer: The Potency was “inactive”.

Question: For `Cc1ccc(/C=C2\CCn3c2nc2cc(C(=O)O)ccc2c3=O)c(C)c1`, which Potency is on record?
Answer: The Potency was “inactive”.

Question: With `O=C(Nc1cc(C(F)(F)F)ccc1Cl)C(=O)N1CCCCC1` as the compound, how does the Potency read?
Answer: The Potency was “inactive”.

Question: Which Potency does the source give for `CC(C)Nc1nnc(SC(C)C(=O)N(C)C2CCCCC2)s1` (stereo not drawn) here?
Answer: Its Potency is “inactive”.

Question: Which Potency does the source give for `Cc1ccc2cc(CN(c3ccc(C)c(C)c3)S(C)(=O)=O)c(=O)[nH]c2c1` here?
Answer: Its Potency is 10 µM (active).

Question: With `COc1ccc(OC)c(NC(=O)CN2CCN(C(=O)c3ccco3)CC2)c1` as the compound, how does the Potency read?
Answer: The Potency was “inactive”.

Question: With `OC(COc1ccccc1)CN1CCN(c2cccc(Cl)c2)CC1` (stereo not drawn) as the compound, how does the Potency read?
Answer: The Potency was “inactive”.

Question: For `Cc1nc2ccc(N)nc2nc1C`, which Potency is on record?
Answer: The Potency was “inactive”.

Question: Which Potency does the source give for `COc1ccc(OC)c(Cc2nnc(CCC(=O)NC3CCCC3)o2)c1` here?
Answer: The Potency was “inactive”.

Question: Which Potency does the source give for `Cc1ccccc1CCNC(=O)C1CCC(=O)N(Cc2ccc(Cl)cc2)C1` (stereo not drawn) here?
Answer: The Potency was “inactive”.

Question: Which Potency does the source give for `COc1cc(/C=N\Nc2nc(-c3cccs3)c(NC(C)=O)s2)ccc1O` here?
Answer: Its Potency is “inactive”.

Question: With `O=C(O)c1ccc(N/N=C/c2cn(-c3ccccc3)nc2-c2cccs2)cc1` as the compound, how does the Potency read?
Answer: Its Potency is 4.47 µM (active).

Question: With `C=CCOc1cccc(CNCc2cccnc2)c1` as the compound, how does the Potency read?
Answer: The Potency was “inactive”.

Question: For `CCOc1ccc(C2NC(=S)NC3=C2CCc2ccccc23)cc1` (stereo not drawn), which Potency is on record?
Answer: The Potency was 7.94 µM (active).

Question: With `S=C(NCCc1ccccc1)Nc1ccccc1` as the compound, how does the Potency read?
Answer: Its Potency is “inactive”.

Question: For `Cc1ccc(CNC(=O)C(=O)c2cn(CC(=O)N3CCCC3)c3ccccc23)cc1`, which Potency is on record?
Answer: Its Potency is “inactive”.

Question: For `Cc1ccccc1NC(=O)Cc1nnc(SCC(=O)N2CCN(c3ccccc3)CC2)n1C`, which Potency is on record?
Answer: The Potency was “inactive”.

Question: With `CN1CCN(c2cc(N3CCNCC3)ccc2[N+](=O)[O-])CC1` as the compound, how does the Potency read?
Answer: The Potency was 5.01 µM (active).

Question: Which Potency does the source give for `Cc1cc(Nc2ccccc2)nc(N)n1` here?
Answer: Its Potency is “inactive”.

Question: With `CC(NCc1nc2ccccc2n1C)C12CC3CC(CC(C3)C1)C2` (stereo not drawn) as the compound, how does the Potency read?
Answer: The Potency was 11.2 µM (active).

Question: With `Cc1cc(Br)ccc1NC(=O)c1cnc(N2CCN(c3ccccn3)CC2)c2ccccc12` as the compound, how does the Potency read?
Answer: The Potency was 9.2 µM (active).

Question: For `Cc1ccc2nc(C)cc(N/N=C/c3ccc(F)cc3)c2c1`, which Potency is on record?
Answer: Its Potency is “inactive”.

Question: For `Cc1cc(S(=O)(=O)NCC(C)C)ccc1OCC(=O)NC1CC1`, which Potency is on record?
Answer: Its Potency is “inactive”.

Question: For `O=C(/C=C/c1ccc2c(c1)OCO2)NCc1ccc(F)cc1`, which Potency is on record?
Answer: The Potency was “inactive”.

Question: Which Potency does the source give for `Cc1nn(-c2ccccc2)c(C)c1NC(=O)COc1ccc(Cl)cc1Cl` here?
Answer: The Potency was 11.6 µM (active).

Question: With `O=C(NCCc1ccccc1)c1c[nH]c2ccc(F)cc2c1=O` as the compound, how does the Potency read?
Answer: Its Potency is “inactive”.

Question: With `O=C(CCCCCNC(=O)c1ccccc1)N/N=C/c1ccccc1` as the compound, how does the Potency read?
Answer: The Potency was “inactive”.

Question: For `COc1ccc(OCC(=O)NNC(=O)C2CCC2)cc1`, which Potency is on record?
Answer: Its Potency is “inactive”.

Question: For `COCCn1nnnc1C(c1cc2ccc(OC)cc2[nH]c1=O)N1CCc2ccccc2C1` (stereo not drawn), which Potency is on record?
Answer: Its Potency is “inactive”.

Question: For `CC1CCCCC1NC(=O)Cn1c(=O)cnc2ccccc21` (stereo not drawn), which Potency is on record?
Answer: Its Potency is “inactive”.

Question: Which Potency does the source give for `CCCN(CCc1ccccc1)C1CCc2c(O)cccc2C1` (stereo not drawn) here?
Answer: The Potency was 15.8 µM (active).

Question: For `CC(C)CCNC(=O)c1ccc2c(Cl)c3c(nc2c1)CCC3`, which Potency is on record?
Answer: Its Potency is 10 µM (active).

Question: For `COc1cc(CN2CC(C)CC(C)C2)cc([N+](=O)[O-])c1O` (stereo not drawn), which Potency is on record?
Answer: Its Potency is “inactive”.

Question: For `O=C(COC(=O)c1ccc(F)cc1)Nc1nc2ccc([N+](=O)[O-])cc2s1`, which Potency is on record?
Answer: Its Potency is “inactive”.

Question: Which Potency does the source give for `CCOC(=O)c1ccc(NC(=O)CS(=O)(=O)c2cn(CC)c3ccccc23)cc1` here?
Answer: The Potency was 8.2 µM (active).

Question: For `C/C(=N\NC(=O)Cc1ccc(Br)cc1)c1cccnc1`, which Potency is on record?
Answer: Its Potency is “inactive”.

Question: For `O=C(c1ccccc1)C(O)(CN1CCCCC1)c1ccccc1` (stereo not drawn), which Potency is on record?
Answer: The Potency was “inactive”.

Question: For `CC(OC(=O)c1ccc(-n2cnnn2)cc1)C(=O)NCc1ccccc1` (stereo not drawn), which Potency is on record?
Answer: Its Potency is “inactive”.

Question: Which Potency does the source give for `NN=C(NN=Cc1ccccc1)c1ccccc1` here?
Answer: Its Potency is “inactive”.

Question: For `O=C(CSc1ncnc2c1nnn2Cc1ccc(F)cc1)NC1CCCC1`, which Potency is on record?
Answer: Its Potency is “inactive”.

Question: For `O=C(NCc1ccncc1)C(=O)NCC1OCCN1S(=O)(=O)c1ccc(Br)cc1` (stereo not drawn), which Potency is on record?
Answer: The Potency was “inactive”.

Question: With `Fc1ccc2[nH]c3c(N4CCSCC4)ncnc3c2c1` as the compound, how does the Potency read?
Answer: Its Potency is 10 µM (active).

Question: With `O=C(CCNS(=O)(=O)c1ccccc1)NCCCc1ccccc1` as the compound, how does the Potency read?
Answer: Its Potency is “inactive”.

Question: For `Cc1ccccc1CN1CCNC(=O)C1CC(=O)NCCC1=CCCCC1` (stereo not drawn), which Potency is on record?
Answer: The Potency was “inactive”.

Question: For `COC1=CC(=O)OC(C)(c2ccccc2)C1` (stereo not drawn), which Potency is on record?
Answer: The Potency was “inactive”.

Question: With `CCOc1ccc(-n2c(SCC(=O)Nc3cc(C(=O)O)ccc3Cl)nc3ccccc3c2=O)cc1` as the compound, how does the Potency read?
Answer: The Potency was “inactive”.

Question: Which Potency does the source give for `CCc1ccc(N2CC(C(=O)N3CCCCCC3)CC2=O)cc1` (stereo not drawn) here?
Answer: The Potency was “inactive”.

Question: Which Potency does the source give for `O=C(NC1(C(F)(F)F)N=C(c2ccccc2)N(C2CCCCC2)C1=O)c1ccccc1F` (stereo not drawn) here?
Answer: Its Potency is “inactive”.

Question: Which Potency does the source give for `CCOC(=O)c1ccc(N2C(=O)c3n[nH]c(-c4ccco4)c3C2c2ccc(O)cc2)cc1` (stereo not drawn) here?
Answer: The Potency was 11.2 µM (active).

Question: Which Potency does the source give for `COc1ccc(/C=C/c2noc(-c3ccccc3O)n2)cc1OC` here?
Answer: The Potency was “inactive”.
